This is one part of a sample in which hits are shown more often than they occur.
nsP2pro primary: CHIKV nsP2 protease inhibition, primary qHTS. actives 1.1% (n = 31,000). Potency, µM (highest dose often 24.9 µM), inactives show top-dose activity change, negative = inhibition, actives largely listed as inhibitors. FRET peptide cleavage, nsP2pro, fluorescence 1 h. Q8JUX6; calls by dose curve; note: nearly all actives have a fitted effect of over 60% in size
Target sequence (Q8JUX6 whole entry, looked up): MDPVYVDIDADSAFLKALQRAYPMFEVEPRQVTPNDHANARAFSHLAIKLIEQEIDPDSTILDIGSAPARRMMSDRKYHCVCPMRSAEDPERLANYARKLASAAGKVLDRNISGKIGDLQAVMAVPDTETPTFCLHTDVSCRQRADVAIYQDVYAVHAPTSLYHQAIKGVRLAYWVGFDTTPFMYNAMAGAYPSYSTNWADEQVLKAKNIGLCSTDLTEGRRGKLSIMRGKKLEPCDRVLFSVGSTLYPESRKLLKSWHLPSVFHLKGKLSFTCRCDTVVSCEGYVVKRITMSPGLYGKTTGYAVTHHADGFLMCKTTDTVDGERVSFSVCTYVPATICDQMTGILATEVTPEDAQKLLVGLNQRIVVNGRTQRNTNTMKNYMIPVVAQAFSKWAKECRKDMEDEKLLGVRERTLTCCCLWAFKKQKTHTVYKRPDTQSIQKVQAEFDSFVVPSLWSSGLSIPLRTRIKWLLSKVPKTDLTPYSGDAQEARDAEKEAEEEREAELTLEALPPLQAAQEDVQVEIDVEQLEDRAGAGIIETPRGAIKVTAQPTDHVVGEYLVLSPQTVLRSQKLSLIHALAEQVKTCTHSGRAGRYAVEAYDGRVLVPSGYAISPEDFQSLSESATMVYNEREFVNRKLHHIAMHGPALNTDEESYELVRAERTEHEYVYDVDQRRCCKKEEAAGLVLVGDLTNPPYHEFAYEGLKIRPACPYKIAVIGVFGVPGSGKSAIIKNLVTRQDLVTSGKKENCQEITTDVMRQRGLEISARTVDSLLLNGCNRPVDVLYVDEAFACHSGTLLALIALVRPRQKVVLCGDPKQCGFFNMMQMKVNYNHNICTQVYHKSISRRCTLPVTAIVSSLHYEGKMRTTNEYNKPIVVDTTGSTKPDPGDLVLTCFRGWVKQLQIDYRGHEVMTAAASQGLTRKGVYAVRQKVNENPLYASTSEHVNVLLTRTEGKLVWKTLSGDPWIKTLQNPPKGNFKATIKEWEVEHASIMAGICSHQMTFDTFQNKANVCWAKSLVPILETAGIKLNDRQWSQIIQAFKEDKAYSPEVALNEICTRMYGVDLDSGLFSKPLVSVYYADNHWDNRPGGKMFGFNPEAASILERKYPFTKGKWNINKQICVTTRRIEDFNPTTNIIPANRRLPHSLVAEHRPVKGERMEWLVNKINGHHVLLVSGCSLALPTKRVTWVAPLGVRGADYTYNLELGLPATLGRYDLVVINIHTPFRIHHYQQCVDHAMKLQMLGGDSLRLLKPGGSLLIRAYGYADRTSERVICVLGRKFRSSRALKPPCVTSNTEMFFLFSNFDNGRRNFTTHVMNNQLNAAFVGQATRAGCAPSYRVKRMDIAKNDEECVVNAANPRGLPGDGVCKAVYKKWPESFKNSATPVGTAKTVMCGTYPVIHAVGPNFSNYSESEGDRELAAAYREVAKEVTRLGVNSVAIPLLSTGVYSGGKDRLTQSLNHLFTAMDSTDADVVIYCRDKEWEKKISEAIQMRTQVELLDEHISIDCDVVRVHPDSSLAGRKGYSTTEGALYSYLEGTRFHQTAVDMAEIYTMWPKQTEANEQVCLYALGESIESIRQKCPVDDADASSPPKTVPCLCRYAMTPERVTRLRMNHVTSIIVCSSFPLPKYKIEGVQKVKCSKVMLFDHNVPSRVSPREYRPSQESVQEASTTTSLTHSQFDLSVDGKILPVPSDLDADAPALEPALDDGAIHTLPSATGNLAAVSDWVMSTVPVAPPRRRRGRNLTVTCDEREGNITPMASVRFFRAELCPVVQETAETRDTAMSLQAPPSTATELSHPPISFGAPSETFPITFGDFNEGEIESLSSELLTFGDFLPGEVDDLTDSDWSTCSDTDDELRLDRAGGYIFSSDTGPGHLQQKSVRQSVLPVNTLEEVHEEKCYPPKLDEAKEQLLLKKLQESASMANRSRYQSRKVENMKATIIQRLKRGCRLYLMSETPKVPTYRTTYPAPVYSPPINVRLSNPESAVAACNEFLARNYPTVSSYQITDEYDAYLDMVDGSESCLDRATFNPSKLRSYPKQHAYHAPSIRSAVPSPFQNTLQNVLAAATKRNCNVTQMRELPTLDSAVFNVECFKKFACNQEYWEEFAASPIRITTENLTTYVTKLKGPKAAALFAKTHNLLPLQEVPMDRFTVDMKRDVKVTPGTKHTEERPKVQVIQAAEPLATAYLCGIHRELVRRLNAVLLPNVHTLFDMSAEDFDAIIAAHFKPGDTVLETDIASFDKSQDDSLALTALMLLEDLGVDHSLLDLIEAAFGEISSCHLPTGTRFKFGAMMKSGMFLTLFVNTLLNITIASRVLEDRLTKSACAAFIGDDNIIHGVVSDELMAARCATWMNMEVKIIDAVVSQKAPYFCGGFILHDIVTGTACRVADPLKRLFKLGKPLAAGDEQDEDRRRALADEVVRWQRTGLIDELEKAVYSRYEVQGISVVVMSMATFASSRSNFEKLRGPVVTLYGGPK
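FRET cleavage of 2.5 uM peptide 2 by 150 nM CHIKV protease domain at pH 8.0 (Tris, Tween 20). Compounds at 7 concentrations (up to 25 uM) preincubated 15 min. Fluorescence read after 1 h at room temperature.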
* hit, by the source's call; i = inactive; [ ] = dose if it differs, or a comment. % is set by controls: 0 for no effect and ±100 for the full control effect; potency is the fitted concentration of half-maximal effect.

SMILES	nsP2pro primary
O=C(NC1CC1)[C@@H]1CN(CCCc2ccccc2)C[C@H]1CO	-15%
O=C(CCc1ccccc1Br)NCCc1nc2ccccc2[nH]1	-8%
CC(=O)Oc1ccccc1C(=O)O	-8%
O=C(NCc1ccccc1Cl)c1ccc2nnc(-c3ccoc3)n2c1	11µM*
Cc1cc(C)nc(NC(=S)N2CCN(c3ccccc3C#N)CC2)c1	2%
CCOc1ccc(C(=O)Nc2ccc3nc(SCC(=O)N4CCCC4)sc3c2)cc1	-11%
COc1ccccc1NC(=O)C1=C(C)Nc2nc(SCc3ccccc3Cl)nn2C1c1ccncc1 (configuration not stated)	-19%
CC(=O)Nc1sc2c(c1-c1ccccc1F)CCNC2	-3%
CCOC(=O)[C@H]1O[C@H]1C(=O)N[C@@H](CC(C)C)C(=O)NCCC(C)C	7.1µM*
COc1ccnc(NC(=S)N2CCN(c3ccccc3C(F)(F)F)CC2)c1	-1%
CCCCCC[C@@H](O)C/C=C\CCCCCCCC(=O)O	-14%
O=C(O)c1ccc(O)c2ncc(N3CCCN(CCc4ccncc4)CC3)cc12	i
O=C(CC1CCCCC1)N1CC(n2cc(COCC3CC3)nn2)C1	-6%
C=C(CO)C(=O)O[C@H]1CC(=C)[C@@H]2C[C@H](O)C(=C)[C@@H]2[C@H]2OC(=O)C(=C)[C@@H]21	4%
O=C(c1nc2c(o1)CCN(Cc1cccc(F)c1)CC2)N1CCOCC1	2.8µM*
COc1ccc(Br)c(C(=O)Nc2cc3c(cc2N2CCCC2)n(C)c(=O)c(=O)n3C)c1	-33%
O=C(C[C@H](CSc1ccccc1)C(=O)O)c1ccc(-c2ccc(Cl)cc2)cc1	-5%
CC1(C)C[C@H]1C(=O)N/C(=C\CCCCSC[C@@H](N)C(=O)O)C(=O)O	-2%
O=C(Nc1ccc(F)cc1)c1cc(-c2ccc[nH]2)n[nH]1	10µM*
CC1COC2=C1C(=O)C(=O)c1c2ccc2c1CCCC2(C)C (configuration not stated)	11µM*
Cc1oc(=O)oc1COC(=O)N1CC[C@@H](N2CC/C(=C\C3=C(C(=O)O)N4C(=O)[C@@H](NC(=O)/C(=N/O)c5nsc(N)n5)[C@H]4SC3)C2=O)C1	-3%
CC(C)C(=O)OC[C@H]1O[C@H](O[C@H]2O[C@H](CO)[C@@H](O)[C@H](O)[C@H]2O)[C@H](O)[C@@H](O)[C@@H]1O	-7%[10 µM]
O=C(NCc1ccc(Cl)cc1)c1c[nH]c2ncccc12	i
CS(=O)(=O)Nc1ccc(-c2nc(NCc3ccc(-c4ccnc(C(F)(F)F)c4)cc3)c3ccccc3n2)cc1	-20%
COc1cc(/C=C/C(=O)O)ccc1O	13%
SMILES	nsP2pro primary
CC12C=CC(=O)NC1CCC1C2CCC2(C)C(C(=O)Nc3cc(C(F)(F)F)ccc3C(F)(F)F)CCC12 (configuration not stated)	-15%
Cc1cc(C)c(-c2csc(NC(=O)c3ccccc3)n2)c(C)c1	28%
O=C(c1ccc(Cl)cc1)N1CC(CO)C2(CCNCC2)C1 (configuration not stated)	7.9µM*
CC(=O)OC[C@]12C[C@H](OC(=O)CC(C)C)C(C)=C[C@H]1O[C@@H]1[C@H](O)[C@@H](O)[C@@]2(C)[C@]12CO2	-7%[10 µM]
O=C(c1cccc([N+](=O)[O-])c1)N1c2ncnn2C2(CCCCC2)[C@@H]2CCCC[C@@H]21	-18%
Cc1ccc(NC(=O)Nc2cc(-c3ccccc3-c3nn[nH]n3)ccc2N(CC(C)C)CC(C)C)cc1	3%
CCc1cc(C(N)=O)ccc1-n1nc(C(C)C)c2c(-n3cnc(-c4cnn(C)c4)c3)ccnc21	-2%
O=C1CCCC2=C1C(c1[nH]ncc1Cl)N=C(Nc1ccccc1)N2 (configuration not stated)	0%
Cc1ccc(C(=O)N2CCN(c3ccc([N+](=O)[O-])cc3)CC2)cc1Cl	-6%
O=c1c(Nc2ccc(Cl)c(Cl)c2)c(Nc2nnc(-c3ccncc3)s2)c1=O	i
Nc1nc(NCc2ccc(-c3cccnc3)cc2)c2ccccc2n1	4%
Fc1ccccc1-c1nc(NCc2ccc(-c3cccnc3)cc2)c2ccccc2n1	i
CCN1CCOC(=O)C1CC(=O)Nc1ccccc1C(F)(F)F (configuration not stated)	11µM*
COc1cccc(CN2C(=O)CCCCC2C(=O)NCCc2c[nH]c3ccc(OC)cc23)c1 (configuration not stated)	3%
O=C1Nc2ccccc2CN(CC2CCCC2)C12CCNC2 (configuration not stated)	13µM*
Cc1cc(C)nc(NC(=S)N2CCN(c3ccc(Cl)c(C(F)(F)F)c3)CC2)c1	1%
O=S(=O)(c1ccc(O)c2ncccc12)N1CCCCC1	i
Cc1c(Cl)cc([S+](=O)([O-])O)cc1NC(=O)NC[C@H](N)C(=O)O	-5%
CCCCCC(O)/C=C/C1C(O)CC(=O)C1C/C=C/CCCC(=O)O (configuration not stated)	-11%
COc1cc(C(=O)OC[C@H]2O[C@@H](Oc3ccccc3/C=C/C(=O)O)[C@H](O)[C@@H](O)[C@@H]2O)cc(OC)c1OC	30%[10 µM]
O[C@@H]1CO[C@H]2[C@@H]1OC[C@@H]2n1nnnc1SCc1ccco1	11µM*
C=C1C(=O)O[C@@H]2CC(C)=C([C@@H](C)CCCO)[C@@H](OC(=O)C(C)C)[C@H]12	48%
O=c1cc(-c2ccncc2)oc2c(-c3ccc(CO)cc3)nccc12	-7%[39.2 µM]
Cc1ccnc(NC(=S)N2CCCc3ccc(C(F)(F)F)cc32)c1	i
COc1cc(C(=O)O)ccc1OC1OC(CO)C(O)C(O)C1O (configuration not stated)	-3%
SMILES	nsP2pro primary
O=C(Nc1ccc(-n2nc(C(F)(F)F)cc2C(F)(F)F)cc1)c1ccncc1F	-10%
Cc1ccc(CN2C(=O)OC(c3cccc(NC(=O)c4ccc(F)cc4)c3)C2C(=O)NC2CC2)cc1 (configuration not stated)	2%
COC[C@@H]1OC(=O)/C(=C\N(C)CCCN(C)C)C2=C(O)C(=O)C3=C([C@@H](OC(C)=O)C[C@@]4(C)[C@@H]3CC[C@@H]4O)[C@@]21C	-11%
CCN1CCN(CC(O)COc2cccc(CNCc3cnn(CC)c3)c2)CC1 (configuration not stated)	i
N#Cc1ccc(-c2csc(NN=C3CCCC3)n2)cc1	26%
CC(=O)NCc1nnc2n1C(C(=O)NC1CCCCCC1)CC2 (configuration not stated)	-22%[39.2 µM]
CCOC(=O)c1ccc(O)c2ncc(N3CCC(C(=N)N)CC3)cc12	2%
CCOc1ccc(CCNC(=O)c2cc3ccncc3n2Cc2cccc(C)n2)cc1OCC	i
Cc1cccc(N2CCN(C(=O)c3ccc(NC(=O)c4nsc5ccccc45)cc3)CC2C)c1 (configuration not stated)	3%
COc1ccc(-n2c(-c3ccccc3F)nc3c(cnn3-c3ccc(C)cc3)c2=O)cc1	11µM*
O=c1cc(-c2ccncc2)oc2c(-c3cccc(CO)c3)nccc12	14µM*
CCCOc1ccccc1C(=O)Nc1nc2c(s1)CCCC2	13µM*
COc1ccc(CN2CCc3nc(C(=O)NCCOc4ccccc4)oc3CC2)cn1	3.5µM*

Bioassay records as filed in PubChem BioAssay.
